This is an account of results in PubChem BioAssay (Tox21).

Molecules are shown by their SMILES. “And” between values parts separate entries of the source, which are not always exact repeats. Equal values may be shown once. Records with an inconclusive call do not appear. Where a structure was tested more than once in an assay, its records may differ in their call. The source made the active and inactive calls. Unless noted, the call rests on the fitted dose curve; in most records, active means well fitted curve in the direction sought with a large enough effect in the repeat runs; inconclusive means weak or mixed curves; inactive means no such curve, though single readings can be large; an effect the other way counts as inactive or inconclusive.

Test [1] in a line: qHTS assay to identify small molecule antagonists of the thyroid receptor (TR) signaling pathway - cell viability counter screen (AID 743064). Further: nearly all actives have a fitted effect of over 50% in size. Further: potency means the concentration at half of the fitted maximal effect. In a few lines: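 GH3.TRE-Luc rat pituitary cells dosed after 4 hr plating, co-stimulated with T3 at 1 nM final, incubated 23.5 h at 37 C. Viability measured in the same wells by CellTiter-Fluor fluorescence after 30 min further at 37 C.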

Test [2] can be described thus: qHTS assay to identify small molecule antagonists of the thyroid receptor (TR) signaling pathway (AID 743065). Further: nearly all actives have a fitted effect of over 55% in size. Further: potency means the concentration at half of the fitted maximal effect. In short, it runs like this: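 GH3.TRE-Luc rat pituitary cells carrying two TR response elements driving luciferase were plated for 4 h, given compound plus 1 nM T3 (final), and incubated 23.5 h at 37 C. ONE-Glo luminescence measured reporter inhibition; CellTiter-Fluor fluorescence tracked cytotoxicity.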
(qHTS replaces the single test concentration by a dilution series.)

Test [3] deals with thyroid hormone receptor (rat, GH3 cells). Kind of test: qHTS assay to identify small molecule agonists of the thyroid receptor (TR) signaling pathway (AID 743066; calls by dose curve).
The target of test [4] is Estrogen receptor (Homo sapiens) (UniProt P03372). Kind of test: qHTS assay to identify small molecule antagonists of the estrogen receptor alpha (ER-alpha) signaling pathway (AID 743069; active means well fitted curve in the direction sought with a large enough effect in the signal ratio in the repeat runs, not every such curve was filed as active; the % refers to the signal ratio). In short, it runs like this:
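HEK293 cells stably carrying an ER-alpha-UAS-bla beta-lactamase reporter were pre-cultured overnight in 2% charcoal-stripped FBS medium. Test compounds in DMSO were added together with 17beta-estradiol for 18 hr at 37C. Read-out was fluorescence after 2 hr with LiveBLAzer B/G FRET substrate at room temperature.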

Test [5] has the same target. Description: qHTS assay to identify small molecule agonists of the estrogen receptor alpha (ER-alpha) signaling pathway (AID 743075; calls by dose curve).
Test [6] shares this target. Kind of test: qHTS assay to identify small molecule agonists of the estrogen receptor alpha (ER-alpha) signaling pathway using the BG1 cell line (AID 743079). Further: nearly all actives have a fitted effect of over 20% in size. Further: potency means the concentration at half of the fitted maximal effect.
Test [7] in a line: qHTS assay to identify small molecule antagonists of the estrogen receptor alpha (ER-alpha) signaling pathway using the BG1 cell line (AID 743080; calls by dose curve;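 further: BG1 cells stimulated with 17beta-estradiol alongside compound; series mostly up to about 70 µM; nearly all actives have a fitted effect of over 25% in size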). In short, it runs like this: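 BG1-Luc-4E2 cells (endogenous full-length ER-alpha, stable 4×ERE-luciferase) were starved 5 days in phenol-red-free medium with 10% charcoal-stripped FBS, plated 24 h, then given compound plus 17beta-estradiol for 21.5 h at 37 C; ONE-Glo luminescence read after 30 min.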

Test [8] can be described thus: qHTS assay to identify small molecule antagonists of the estrogen receptor alpha (ER-alpha) signaling pathway using the BG1 cell line - cell viability counter screen (AID 743081).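 Further: compound given together with 17beta-estradiol as the ER stimulus; nearly all actives have a fitted effect of over 45% in size.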 Further: potency means the concentration at half of the fitted maximal effect.
In a further test the target is Aromatase (Homo sapiens) (UniProt P11511). Kind of test: qHTS assay to identify aromatase inhibitors (AID 743083). Further: nearly all actives have a fitted effect of over 55% in size. Further: potency means the concentration at half of the fitted maximal effect.
Aromatase (Homo sapiens), sequence (P11511 whole entry, looked up): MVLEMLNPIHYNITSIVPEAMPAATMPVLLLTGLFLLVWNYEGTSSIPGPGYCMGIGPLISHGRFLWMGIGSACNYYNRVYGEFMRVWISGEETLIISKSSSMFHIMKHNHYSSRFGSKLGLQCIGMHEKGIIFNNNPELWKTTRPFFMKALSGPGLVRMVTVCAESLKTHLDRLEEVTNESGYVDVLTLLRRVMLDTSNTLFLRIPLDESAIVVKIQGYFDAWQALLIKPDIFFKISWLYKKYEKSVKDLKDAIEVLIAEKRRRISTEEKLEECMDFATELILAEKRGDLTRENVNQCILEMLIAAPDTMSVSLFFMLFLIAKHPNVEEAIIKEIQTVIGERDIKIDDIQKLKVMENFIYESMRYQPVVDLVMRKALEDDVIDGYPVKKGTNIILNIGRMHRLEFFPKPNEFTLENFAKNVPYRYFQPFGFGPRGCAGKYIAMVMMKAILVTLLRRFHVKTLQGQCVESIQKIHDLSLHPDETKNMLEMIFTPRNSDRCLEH
The nature of test [9]: qHTS assay to identify small molecule antagonists of the estrogen receptor alpha (ER-alpha) signaling pathway - cell viability counter screen (AID 743074; calls by dose curve; further: nearly all actives have a fitted effect of over 45% in size; further: potency means the concentration at half of the fitted maximal effect).

Estrogen receptor (Homo sapiens), sequence (P03372 whole entry, looked up): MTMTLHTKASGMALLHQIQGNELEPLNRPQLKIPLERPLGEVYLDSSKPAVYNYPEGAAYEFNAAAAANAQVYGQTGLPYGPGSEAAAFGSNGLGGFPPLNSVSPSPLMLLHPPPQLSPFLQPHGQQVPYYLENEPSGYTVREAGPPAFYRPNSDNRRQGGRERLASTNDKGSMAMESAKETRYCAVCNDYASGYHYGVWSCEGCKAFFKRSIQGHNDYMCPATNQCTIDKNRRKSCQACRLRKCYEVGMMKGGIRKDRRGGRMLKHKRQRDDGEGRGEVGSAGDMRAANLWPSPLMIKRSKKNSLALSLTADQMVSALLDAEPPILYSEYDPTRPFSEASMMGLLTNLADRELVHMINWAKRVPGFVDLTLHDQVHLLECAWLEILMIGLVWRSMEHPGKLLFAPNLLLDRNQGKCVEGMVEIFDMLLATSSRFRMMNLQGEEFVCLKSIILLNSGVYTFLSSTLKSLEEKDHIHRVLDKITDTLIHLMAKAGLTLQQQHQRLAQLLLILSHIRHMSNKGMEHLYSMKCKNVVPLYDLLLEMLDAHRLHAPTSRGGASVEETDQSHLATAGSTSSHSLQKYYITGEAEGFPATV

In the case of `CCCCCCCCCCCc1ccccc1`, the Potency entry in [1], in test [2], in test [3], in test [4], in test [5] and in test [6] was “inactive” in each case. The Potency entry (in test [7]; in test [8]; with Aromatase (Homo sapiens)) was “inactive” each time.
Take `CCO[Si](CCCCl)(OCC)OCC`: the Potency result in test [1], in test [2], in [3], in test [4], in [5] and in test [6] was “inactive” in each case. The Potency result (in test [7]; in test [8]; in the test with Aromatase (Homo sapiens)) was “inactive” in each case.
For the compound `C=CCOc1ccccc1OCC(O)CNC(C)C` (centres undefined), the Potency result in [1], in test [2], in test [3], in test [4], in test [9] and in [5] was “inactive” each time. The Potency result (in test [6]; in [7]; with Aromatase (Homo sapiens)) was “inactive” throughout.
Take `CC(C)Nc1ccc(NC(C)C)c2c1C(=O)c1ccccc1C2=O`: the Potency entry in test [1], in test [2], in [3], in test [4], in [9] and in test [5] was “inactive” in each case. Besides, the Potency entry (in test [6]; in [8]; with Aromatase (Homo sapiens)) was “inactive” each time.
As for `CC1OC(=O)C(C)OC1=O` (centres undefined), the Potency entry in test [1], in test [2], in test [3], in test [4], in [9] and in test [5] was “inactive” in each case. The Potency entry (in test [7]; in [8]; with Aromatase (Homo sapiens)) was “inactive” in each case.
For the compound `CC1=CCCC(C)(C)C12CCC(C)O2` (centres undefined), the Potency result in test [1], in test [2], in [3], in [9] and in test [8] was “inactive” throughout.
With `CCn1cc(C(=O)O)c(=O)c2cnc(N3CCNCC3)nc21`, the Potency entry (in [1]; in test [2]; in test [3]; in test [9]; in [8]; with Aromatase (Homo sapiens)) was “inactive” each time.
For `OCCN1CCN(CCCN2c3ccccc3C=Cc3ccccc32)CC1`, the Potency was 6.68 µM (active) and 7.5 µM (active) in test [1]; 11.9 µM (active) and 26.6 µM (active) in [2]; 10.6 µM (active) and inactive in test [8]. Further, the Potency result (in [3]; in test [9]; in test [5]; in test [6]; in test [7]; with Aromatase (Homo sapiens)) was “inactive” throughout.
Consider `CCC(Cl)CCC(Cl)C(Cl)CC(Cl)C(Cl)C(Cl)CCl` (centres undefined), for which the Potency entry (in [1]; in test [2]; in test [3]; in [9]; in [8]; with Aromatase (Homo sapiens)) was “inactive” each time.
As to `CCCCOC(=O)CCCCCCCC(=O)OCCCC`, the Potency result (in test [1]; in test [2]; in test [3]; in [9]; in [8]; with Aromatase (Homo sapiens)) was “inactive” each time.
As to `COc1ccc(C)cc1[N+](=O)[O-]`, the Potency entry (in test [1]; in test [2]; in test [3]; in test [9]; in test [8]; with Aromatase (Homo sapiens)) was “inactive” throughout.
For the compound `C/C=C/C=C/CO`, the Potency entry (in [1]; in test [2]; in test [3]; in [9]; in test [8]; in the test with Aromatase (Homo sapiens)) was “inactive” throughout.
For `CCCCCCc1ccc(-c2ccc(C#N)cc2)cc1`, the Potency entry in test [1], in test [2], in test [3], in [9] and in [8] was “inactive” in each case.
For `CC(C)O.CC(C)O.CCOC(=O)/C=C(\C)O.CCOC(=O)/C=C(\C)O.[Ti]`, the Potency entry in test [1], in test [2], in test [3], in test [9] and in test [8] was “inactive” throughout.
Regarding `O=C(c1ccc(F)cc1)C1CCN(CCn2c(=S)[nH]c3ccccc3c2=O)CC1`, the Potency entry (in test [1]; in test [2]; in test [3]; in test [9]; in test [8]; with Aromatase (Homo sapiens)) was “inactive” throughout.
For `COc1ccc(C(=O)Nc2nc3ccccc3c(NCc3ccccc3)c2C#N)cc1`, the Potency entry in [1], in test [2], in [3], in test [9], in test [5] and in test [8] was “inactive” in each case.
For `CCOC(=O)C(F)(F)F`, the Potency entry (in [1]; in test [2]; in test [3]; in [9]; in [8]; in the test with Aromatase (Homo sapiens)) was “inactive” throughout.
`CCCCCCCCCc1ccc(OCCOCCO)cc1`: the Potency is 18.8 µM (active) and inactive in test [1]; 18.8 µM (active) in test [2]; 15.1 µM (active) and 16.3 µM (active) in test [9]; 15 µM (active) in test [8]; 22.8 µM (active) in the test with Aromatase (Homo sapiens). For the same compound, in test [3], the Potency result was “inactive”.
As to `CCCCCCCCCCCC(=O)OC[C@@H](O)[C@H]1OC[C@H](OCCO)[C@H]1OCCO`, the Potency result in test [1], in test [2], in [3], in test [9], in [5] and in test [6] was “inactive” in each case. Further, the Potency result in test [8] was “inactive”.
With `Cc1cc(C(=O)O)ccc1[N+](=O)[O-]`, the Potency result in test [1], in test [2], in test [3], in test [9], in test [5] and in [6] was “inactive” in each case. The Potency result (in test [7]; in [8]; with Aromatase (Homo sapiens)) was “inactive” in each case.
`Nc1ccc(S(=O)(=O)Nc2ccccc2)cc1`: the Potency entry (in test [1]; in test [2]; in test [3]; in test [9]; in [8]; with Aromatase (Homo sapiens)) was “inactive” throughout.
`CC(=O)NO`: the Potency entry (in test [1]; in [2]; in test [3]; in test [9]; in test [8]; in the test with Aromatase (Homo sapiens)) was “inactive” each time.
Take `O=C(O)C(S)C(S)C(=O)O` (centres undefined): the Potency was 26.6 µM (active) in test [1] and 11.9 µM (active) in test [2]. Further, the Potency entry (in [3]; in test [9]; in [8]; with Aromatase (Homo sapiens)) was “inactive” in each case.
As to `Nc1cc(C(=O)O)c(O)c(S(=O)(=O)O)c1`, the Potency result (in [1]; in test [2]; in test [3]; in [9]; in test [8]; with Aromatase (Homo sapiens)) was “inactive” in each case.
Take `Nc1ccccc1S(=O)(=O)c1ccccc1`: the Potency entry in test [1], in test [2], in [3], in test [9] and in [8] was “inactive” each time.
In the case of `CC1(c2ccccc2)OC(C(=O)O)=CC1=O` (centres undefined), the Potency result (in test [1]; in [2]; in test [3]; in test [9]; in test [8]; with Aromatase (Homo sapiens)) was “inactive” in each case.
For `Brc1c2ccccc2cc2ccccc12`, the Potency entry in test [1], in test [2], in test [3], in [9] and in [8] was “inactive” in each case. Also, the Potency in test [6] is 30.9 µM (active).
Consider `Cc1ccccc1S(=O)(=O)O`, for which the Potency result in [1], in test [2], in test [3], in [9] and in test [8] was “inactive” each time.
Consider `Cc1cc(N)c2cc(NC(=O)Nc3ccc4nc(C)cc(N)c4c3)ccc2n1`, for which the Potency in test [1] and in test [2] was 29.8 µM (active) throughout. Besides, the Potency result (in test [3]; in test [9]; in test [8]; with Aromatase (Homo sapiens)) was “inactive” in each case.
As to `CCCCO`, the Potency entry (in test [1]; in [2]; in test [3]; in test [9]; in test [8]; with Aromatase (Homo sapiens)) was “inactive” each time.
Regarding `CCCCC`, the Potency entry in test [1], in test [2], in test [3], in test [9] and in test [8] was “inactive” each time.
Consider `CCCCc1ncc(/C=C(\Cc2cccs2)C(=O)O)n1Cc1ccc(C(=O)O)cc1`, for which the Potency result (in test [1]; in [2]; in test [3]; in test [9]; in test [8]; in the test with Aromatase (Homo sapiens)) was “inactive” each time.
Take `CC(C)(COC(=O)c1ccccc1)COC(=O)c1ccccc1`: the Potency entry (in test [1]; in test [2]; in [3]; in [9]; in [8]; with Aromatase (Homo sapiens)) was “inactive” in each case.
